For 9 molecules, Potency, outcome and activity change, negative = inhibition results are on record in PubChem BioAssay (NCATS).

Structures are written as SMILES. Results filed as inconclusive are left out. Some structures have more than one record in an assay (separate samples or runs), and their calls can disagree. Calls of active or inactive are those of the source. Unless noted, the call rests on the fitted dose curve; in most records, active means well fitted curve in the direction sought with a large enough effect; inconclusive means small, poorly fitted or top-dose-only effect, or another doubt; inactive means no such curve, though single readings can be large; an effect the other way counts as inactive or inconclusive.

A short description of experiment [1]: Primary qHTS for inhibitors of La Crosse Virus (LACV) - induced cell death in SH-SY5Y cells (AID 1508616).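 Further: top concentration of the series differs between compounds; 0% = infected DMSO wells and 100% = uninfected DMSO wells; higher means more rescue of cells from virus-induced death.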 In a few lines:
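Readout was luminescence from ATPLite 1step added after a 6-day LACV infection (0.01 MOI) of SH-SY5Y cells that had received pin-transferred compound 24 hr after seeding.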

Experiment [2] concerns the target Calcium and integrin-binding protein 1 (Homo sapiens) (UniProt Q99828). The experiment is described as follows: Confirmatory qHTS for Identification of Calcium Integrin Binding Protein 1 (CIB1) Competitor (AID 1508617). Further: on the % scale 0 is the no-effect control and ±100 the full control effect; nearly all actives have a fitted effect of over 65% in size. In a few lines:
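Binding competition between test compounds and fluorescent alphaIIb peptide for 1 uM CIB1-GST is monitored by FP at 480/540 nm. Final compound range is up to 114 uM; unlabeled peptide serves as reference competitor.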
(qHTS replaces the single test concentration by a dilution series.)

In experiment [3] the target is Cytochrome P450 3A4 (Homo sapiens) (UniProt P08684). Nature of the experiment: Cytochrome P450 family 3 subfamily A member 4 (CYP3A4) small molecule antagonists: luciferase qHTS assay (AID 1645841; active means well fitted curve in the direction sought with a large enough effect in the repeat runs; an effect the other way counts as inactive or inconclusive; further: nearly all actives have a fitted effect of over 45% in size). In a few lines:
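P450-Glo CYP3A4 enzyme with proluciferin substrate was preincubated with DMSO-dissolved compounds for 10 min at room temperature. NADPH regeneration solution started a 1 h reaction. Detection reagent stopped it, and luminescence was read after 20 min.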

The target of experiment [4] is Cytochrome P450 2C9 (Homo sapiens) (UniProt P11712). Nature of the experiment: Cytochrome P450 family 2 subfamily C member 9 (CYP2C9) small molecule antagonists: luciferase biochemical (cell-free) qHTS assay (AID 1645842; active means well fitted curve in the direction sought with a large enough effect in the repeat runs; an effect the other way counts as inactive or inconclusive; further: nearly all actives have a fitted effect of over 55% in size; further: potency means the concentration at half of the fitted maximal effect; on activity change, negative = inhibition: on the % scale 0 is the no-effect control and ±100 the full control effect). In a few lines:
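Luminescence, after 20 min with luciferin detection reagent, reflected CYP2C9 turnover during a 1 h NADPH-driven reaction at 37C. Enzyme-substrate mix contained 0.4% bovine serum albumin and was preincubated with compound 10 min at room temperature.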

The nature of experiment [5]: Primary qHTS for inhibitors of MERS-S pseudo-typed particle cell entry (AID 1479149; calls by dose curve; further: potency means the concentration at half of the fitted maximal effect; nearly all actives have a fitted effect of over 60% in size).
Experiment [6] can be described thus: Primary qHTS for Vero E6 cytotoxicity: counterscreen for inhibitors of SARS-S pseudo-typed particle cell entry (AID 1479150; calls by dose curve).
A short description of experiment [7]: Cytotoxicity counterscreen for inhibitors of SARS-CoV-2 cell entry (AID 1645845; calls by dose curve; further: nearly all actives have a fitted effect of over 50% in size; further: potency means the concentration at half of the fitted maximal effect). Summed up:
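Expi293F/hACE2 cells seeded overnight; cpd pin-transferred in DMSO, 1 h preincubation, + media, 48 h 37 C 5% CO2; ATPLite 1step luminescence; normalized to cells and no cells.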

Experiment [8] in a line: Primary qHTS to identify inhibitors of SARS-CoV-2 cell entry (AID 1645846; calls by dose curve; further: nearly all actives have a fitted effect of over 45% in size; further: potency means the concentration at half of the fitted maximal effect). To be noted: activity change, negative = inhibition: at 57.1 µM (top of the series) unless noted. Summed up: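 HEK293 cells stably expressing human ACE2, pre-treated 1 h with compound, then infected with MLV particles pseudotyped with Wuhan-Hu-1 spike (C-terminal 19-aa truncation). Luciferase luminescence after 48 h at 37 °C, normalised to spike PP and bald PP.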

The nature of experiment [9]: VSVG counterscreen qHTS to identify inhibitors of SARS-CoV-2 cell entry (AID 1645847; calls by dose curve; further: potency means the concentration at half of the fitted maximal effect; nearly all actives have a fitted effect of over 65% in size). In a few lines: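 HEK293-ACE2 cells (Expi293F, human ACE2) pretreated 1 h with compound, then infected with MLV-based VSV-G pseudotyped particles for 48 h at 37 C; luciferase luminescence normalized to VSV-G PP and bald PP wells.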
The target of experiment [10] is Calcium and integrin-binding protein 1 (Homo sapiens) (UniProt Q99828). The experiment is described as follows: Primary qHTS for Identification of Calcium Integrin Binding Protein 1 (CIB1) Competitor (AID 1508620).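 Further: GST tagged CIB1 binding a fluorescein labelled alphaIIb integrin peptide tracer; top concentration of the series differs between compounds; on the % scale 0 is the no-effect control and ±100 the full control effect.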 In a few lines:
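Fluorescence polarization competition: CIB1-GST (1 uM final) preincubated with compound 15 min at room temperature, then FITC-labeled alphaIIb peptide (100 nM final) added for another 15 min. Polarization read at Ex 480/Em 540.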

A short description of experiment [11]: Primary qHTS for small molecule stabilizers of the endoplasmic reticulum resident proteome: Secreted ER Calcium Modulated Protein (SERCaMP) assay (AID 1508630). Further: on the % scale 0 is the no-effect control and ±100 the full control effect. In a few lines: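 GLuc-SERCaMP-expressing SH-SY5Y cells, pretreated 16 h with compound, are challenged with thapsigargin to empty ER calcium stores; after 4 h, coelenterazine is added directly to the medium and luminescence is imaged.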

The nature of experiment [12]: A High-Content qHTS Against Drug Library for the Identification of Small Molecules that Inhibit DYT1 Early Onset Primary Dystonia-Associated Cell Pathology (AID 1645839; calls by dose curve). Summed up:
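Readout: %pathology, the punctate EGFP-TorsinA distribution from imaging, as the primary channel and cell count as the toxicity counterscreen. HEK293 Flp-In cells expressing delE TorsinA were induced with tetracycline and treated with compound for 48 h.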

The target in experiment [13] is Cytochrome P450 2D6 (Homo sapiens) (UniProt P10635). Nature of the experiment: Cytochrome P450 family 2 subfamily D member 6 (CYP2D6) small molecule antagonists: luciferase biochemical (cell-free) qHTS assay (AID 1645840; active means well fitted curve in the direction sought with a large enough effect in the repeat runs; an effect the other way counts as inactive or inconclusive; further: nearly all actives have a fitted effect of over 55% in size; further: potency means the concentration at half of the fitted maximal effect). In a few lines: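 P450-Glo luminescent screen: recombinant CYP2D6 enzyme–proluciferin substrate mix preincubated with compound 10 min at room temperature, then NADPH regeneration added for 1 h at room temperature. Detection reagent added for 20 min; luciferin light read as relative luminescence units.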
Cytochrome P450 2D6 (Homo sapiens), sequence (P10635 whole entry, looked up): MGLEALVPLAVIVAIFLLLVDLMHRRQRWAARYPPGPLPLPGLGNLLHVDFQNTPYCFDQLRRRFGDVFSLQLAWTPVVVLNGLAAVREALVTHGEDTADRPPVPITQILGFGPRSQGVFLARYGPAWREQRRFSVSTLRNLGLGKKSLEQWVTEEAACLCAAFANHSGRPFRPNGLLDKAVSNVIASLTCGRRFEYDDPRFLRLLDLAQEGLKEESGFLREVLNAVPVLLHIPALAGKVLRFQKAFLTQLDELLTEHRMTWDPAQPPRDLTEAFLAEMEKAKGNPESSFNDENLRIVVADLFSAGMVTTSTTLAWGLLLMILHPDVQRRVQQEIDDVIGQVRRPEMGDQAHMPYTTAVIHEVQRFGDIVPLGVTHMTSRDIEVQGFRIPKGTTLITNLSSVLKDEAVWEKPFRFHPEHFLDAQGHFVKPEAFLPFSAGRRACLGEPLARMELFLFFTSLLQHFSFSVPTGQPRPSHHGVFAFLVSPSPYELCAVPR

Experiment [14] in a line: Confirmatory qHTS for small molecule stabilizers of the endoplasmic reticulum resident proteome: Secreted ER Calcium Modulated Protein (SERCaMP) assay (AID 1508628).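 Further: SH-SY5Y cells given compound 16 h then thapsigargin 100 nM for 4 h; on the % scale 0 is the no-effect control and ±100 the full control effect; nearly all actives have a fitted effect of over 40% in size.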 In a few lines: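 We seeded SH-SY5Y-GLuc-SERCaMP cells, added compounds (three concentrations in the primary run, eleven up to 76.6 uM in confirmation), incubated 16 h, depleted ER calcium with thapsigargin, and read luciferase 4 h later.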

In the next experiment the target is Papain (Carica papaya) (UniProt P00784). Nature of the experiment: Primary qHTS assay for inhibitors of the protease papain (AID 1645873).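 Further: papain turnover of Z-FR-AMC read as the AMC fluorescence gain over 10 min; on the % scale 0 is the no-effect control and ±100 the full control effect.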
Papain (Carica papaya), sequence (P00784 whole entry, looked up): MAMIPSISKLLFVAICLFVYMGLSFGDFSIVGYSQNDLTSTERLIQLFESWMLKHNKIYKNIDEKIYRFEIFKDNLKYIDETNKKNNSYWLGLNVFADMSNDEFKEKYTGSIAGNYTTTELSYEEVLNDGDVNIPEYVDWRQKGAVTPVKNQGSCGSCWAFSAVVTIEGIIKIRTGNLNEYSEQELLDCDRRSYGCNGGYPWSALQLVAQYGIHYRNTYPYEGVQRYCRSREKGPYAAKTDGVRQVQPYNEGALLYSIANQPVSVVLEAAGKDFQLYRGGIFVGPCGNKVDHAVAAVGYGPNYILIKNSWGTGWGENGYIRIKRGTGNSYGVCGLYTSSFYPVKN

Cytochrome P450 2C9 (Homo sapiens), sequence (P11712 whole entry, looked up): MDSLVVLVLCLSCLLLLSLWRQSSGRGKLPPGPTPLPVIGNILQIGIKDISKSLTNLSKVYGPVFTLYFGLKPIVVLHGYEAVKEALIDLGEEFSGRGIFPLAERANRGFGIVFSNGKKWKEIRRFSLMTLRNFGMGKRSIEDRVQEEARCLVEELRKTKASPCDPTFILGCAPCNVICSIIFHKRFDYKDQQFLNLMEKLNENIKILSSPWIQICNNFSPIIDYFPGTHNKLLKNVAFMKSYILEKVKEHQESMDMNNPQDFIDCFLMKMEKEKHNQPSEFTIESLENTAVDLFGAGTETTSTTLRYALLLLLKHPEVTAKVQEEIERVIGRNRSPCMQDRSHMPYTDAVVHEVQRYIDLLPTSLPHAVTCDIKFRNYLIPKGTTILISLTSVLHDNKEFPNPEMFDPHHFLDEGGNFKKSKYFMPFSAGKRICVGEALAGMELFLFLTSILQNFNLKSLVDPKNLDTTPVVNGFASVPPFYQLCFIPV
Calcium and integrin-binding protein 1 (Homo sapiens), sequence (Q99828 whole entry, looked up): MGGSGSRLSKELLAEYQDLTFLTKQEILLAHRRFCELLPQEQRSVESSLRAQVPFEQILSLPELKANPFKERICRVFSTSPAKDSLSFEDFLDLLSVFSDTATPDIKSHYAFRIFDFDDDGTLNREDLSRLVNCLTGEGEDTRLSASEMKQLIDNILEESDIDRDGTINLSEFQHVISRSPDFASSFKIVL
Cytochrome P450 3A4 (Homo sapiens), sequence (P08684 whole entry, looked up): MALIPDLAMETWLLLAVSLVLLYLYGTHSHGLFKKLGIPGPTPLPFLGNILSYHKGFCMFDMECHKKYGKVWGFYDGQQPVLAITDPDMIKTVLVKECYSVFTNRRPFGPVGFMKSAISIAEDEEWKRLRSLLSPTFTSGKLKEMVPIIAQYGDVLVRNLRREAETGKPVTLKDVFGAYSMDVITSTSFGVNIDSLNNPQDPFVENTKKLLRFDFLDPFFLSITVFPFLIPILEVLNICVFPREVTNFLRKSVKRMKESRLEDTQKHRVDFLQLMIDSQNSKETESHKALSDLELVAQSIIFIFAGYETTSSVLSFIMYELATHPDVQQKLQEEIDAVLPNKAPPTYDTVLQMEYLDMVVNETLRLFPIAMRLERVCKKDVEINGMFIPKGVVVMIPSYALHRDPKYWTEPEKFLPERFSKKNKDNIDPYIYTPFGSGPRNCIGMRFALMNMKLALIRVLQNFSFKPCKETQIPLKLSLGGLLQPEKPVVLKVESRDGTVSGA

With `CN1C[C@H](CNC(=O)OCc2ccccc2)C[C@@H]2c3cccc4c3c(cn4C)C[C@H]21`, the Potency result in experiment [1] and in experiment [4] was “inactive” in each case. Further, the result in experiment [2] and in experiment [3] was inactive.
With `CCC(C)n1ncn(-c2ccc(N3CCN(c4ccc(OC[C@H]5CO[C@](Cn6cncn6)(c6ccc(Cl)cc6Cl)O5)cc4)CC3)cc2)c1=O` (stereo partly specified), in experiment [5], the Potency was 2.51 µM (active). The Potency entry in experiment [6] and in experiment [7] was “inactive” throughout. The activity change, negative = inhibition in experiment [8] is -4.73% [at 27.1 µM].
As to `O=C(c1ccc(OCCN2CCCCC2)cc1)c1c(-c2ccc(O)cc2)sc2cc(O)ccc12`, the Potency in experiment [5] is 11.2 µM (active); in experiment [8], 31.6 µM (active). Also, the Potency entry in experiment [6] is “inactive”.
Take `Nc1ccn([C@@H]2O[C@H](CO)[C@@H](O)C2(F)F)c(=O)n1`: the Potency result in [6] and in experiment [7] was “inactive” in each case. Besides, the Potency in experiment [8] is 3.16 µM (active); in [9], 0.304 µM (active). The activity change, negative = inhibition in experiment [8] is -96.3%.
On to `COc1ccc(Cc2nccc3cc(OC)c(OC)cc23)cc1OC`, for which the Potency entry in [1], in [10] and in experiment [12] was “inactive” in each case. Moreover, in experiment [11], the outcome was inactive. In addition, the values for the Potency in experiment [13], in experiment [4] and in experiment [7] were 4.9 µM (active), 9.77 µM (active) and 7.94 µM (active), respectively.
As to `C#CCOC(C(=O)OCCN(C)C)(c1ccccc1)c1ccccc1`, the Potency result in [1], in experiment [10] and in experiment [12] was “inactive” throughout. Further, in [11], the result was inactive. Besides, the Potency was 1.55 µM (active) in [13] and 0.776 µM (active) in experiment [4].
Take `COC[C@@H](NC(C)=O)C(=O)NCc1ccccc1`: the Potency entry in experiment [1], in experiment [10], in experiment [14], in [12], in experiment [13] and in experiment [4] was “inactive” in each case. Moreover, the Potency entry in experiment [7] and in experiment [8] was “inactive” in each case. The result in experiment [11] was inactive.
Regarding `CCCC(C)(COC(N)=O)COC(=O)NC(C)C` (stereo unspecified), the Potency result in [1], in experiment [10], in experiment [12], in experiment [13] and in experiment [4] was “inactive” throughout. Moreover, the outcome in experiment [11] was inactive.
In the case of `CC(=O)[C@H]1CC[C@H]2[C@@H]3CC[C@H]4C[C@](C)(O)CC[C@]4(C)[C@H]3CC[C@]12C`, the Potency result (in [1]; in [10]; in experiment [12]; in [4]; in the experiment with Papain (Carica papaya)) was “inactive” throughout. Moreover, the result in experiment [11] was inactive. Moreover, the Potency in experiment [13] is 1.23 µM (active).
